L major viab = reduces viability of Leishmania major promastigotes | resazurin fluorescence viability | inhibition, % at 10 µM | 200,000 compounds, 9% hits | AID 1063; in the data active = inhibition above about 50%;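 note: promastigotes grown with compound for 44 hours at 28 °C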
RAM network inh = yeast RAM network inhibition; inhibition, % at 50 µM; 190,000 compounds, 1.8% hits; S. cerevisiae dse1pr::URA3 reporter, 5-FOA growth OD615, 2 d; analog-sensitive cbk1-as2 kinase mutant strain;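 active = inhibition above a set limit, 3 SD over mean compound inhibition, cut at about 8.4% in these data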;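 note: 0% = DMSO-only wells with no growth and 100% = 10 µM 1-NA-PP1 full growth; inhibition rescues growth on 5-FOA so higher OD means more RAM inhibition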
WT yeast gro inh = growth inhibition of WT yeast, mitochondrial fusion screen | inhibition, % at 10 µM | AID 1362 | mitochondrial fusion phenotypic screen, WT strain | 190,000 compounds, 2.1% hits; in the data active = inhibition above about 58%; tested in S. cerevisiae
CHOP inh = CHOP inhibition in unfolded protein response; 220,000 compounds, 3.8% hits; inhibition, % at 10 µM; CHO-K1 CHOP-promoter luciferase, tunicamycin-induced, 15-18 h;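 active = compounds that reduced the stress-induced luciferase reporter signal by more than about 70% of percent inhibition, limit read from the data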;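 note: 0% = tunicamycin plus vehicle and 100% = wells without tunicamycin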
The depositor's hits bear a star; / = not tested or not shown. In the library only some 13% were active in any assay of this set; here they are far more common.

SMILES	L major viab	RAM network inh	WT yeast gro inh	CHOP inh
C=CCn1c(C)cc(C2=NNC(=Nc3ccc(C)cc3)SC2)c1C	-3.9	1.8	-15.1	7.3
COc1ccc(/C=C/C(=O)c2ccc(Cl)s2)cc1O	91.6*	3.2	-3.6	84.7*
Cc1cc2nc(SCC(=O)Nc3ccccc3C(=O)O)[nH]c2cc1C	-16.6	1.6	8.7	-20.5
CCCC/C(C)=N/NC(=O)Nc1ccccc1	-1.4	1.4	-1.4	6.1
Cc1cccc(C(=O)Nc2cc(OCc3cccc(F)c3)c(Cl)cc2Cl)c1	-0.5	9.4*	17.3	62.7
Cc1cc(Cl)c(OCCN2C(=O)NC(C)(C)C2=O)c(Br)c1	63.1*	3.1	-2.6	41.3
c1ccc2c(Cn3ccnc3)c[nH]c2c1	34.6	2.2	3.6	18.7
CC(/C=C/C(=O)c1ccc(C)cc1)=C\c1ccccc1	0.6	0.6	31.2	90.9*
CN(CC(=O)O/N=C(\N)c1ccc([N+](=O)[O-])cc1)S(=O)(=O)c1ccccc1	-7.3	4.9	11.9	41.6
COc1cc(SC)ccc1C(=O)N(Cc1ccccc1)c1ccccn1	/	/	/	11.2
Cc1ccccc1-n1nnnc1SCc1csc(-c2ccccc2)n1	12.0	8.7*	34.2	61.4
CCOc1ccc(CN2CCCC(CNC(=O)c3ccc(F)cc3)C2)cc1CO (stereo unspecified)	-1.1	3.0	3.5	2.8
CC(C)NC(=S)N/N=C1\CCCCC1C1CCCCC1 (stereo unspecified)	99.7*	0.8	68.8	31.8
Cc1ccc(S(=O)(=O)/C(C#N)=C/c2c(Oc3ccc(Cl)cc3)nc3c(C)cccn3c2=O)cc1	76.9*	3.1	29.6	31.9
CCN(CC)CCOC(=O)c1ccc(NC(=O)c2cn(-c3ccccc3)nc2-c2cccs2)cc1	22.4	1.7	89.8*	45.5
O=C(CN1C(=O)S/C(=C\C=C\c2ccccc2)C1=O)Nc1ccc(C(=O)O)cc1	/	/	/	9.3
COc1ccc(-c2csc(NC3=NCCCCC3)n2)cc1	88.5*	0.6	9.0	-5.6
CC1CCN(c2nc(Cl)nc(Nc3ccc([N+](=O)[O-])cc3)n2)CC1	23.0	3.0	78.2*	-6.0
CN(CC(O)CON=C1c2ccccc2-c2ccccc21)S(=O)(=O)c1ccc(Br)cc1 (stereo unspecified)	100.2*	9.3*	46.1	17.1
CCOC(=O)/C(C#N)=C/c1c(Oc2cccc(C)c2)nc2ccccn2c1=O	/	/	/	16.7
O=C(NCCCn1ccnc1)c1cc2nc(-c3ccc(Br)cc3)cc(C(F)(F)F)n2n1	99.4*	0.0	30.2	33.6
CCOc1ccccc1NC(=O)COC(=O)CC(NC(N)=O)c1ccc(Cl)cc1 (stereo unspecified)	-2.4	-1.7	-17.3	28.6
COCCNC(=S)NCCc1ccc(Cl)cc1Cl	-2.1	0.9	69.9*	-1.5
O=C(CCCc1c[nH]c2ccccc12)Nc1ccc(S(=O)(=O)Nc2ncccn2)cc1	/	/	/	7.8
CN1/C(=C/C(=S)NC(=O)C2(C)CC2(Cl)Cl)C(C)(C)c2ccccc21 (stereo unspecified)	51.4*	5.4	49.2	14.1
SMILES	L major viab	RAM network inh	WT yeast gro inh	CHOP inh
Cc1ccc(C(=O)COC(=O)c2ccc(O)cc2)cc1	-9.0	3.1	-7.3	3.4
COCC(C)N=C1NN=C(c2cc(C)n(Cc3ccccc3Cl)c2C)CS1 (stereo unspecified)	63.8*	2.1	44.3	43.8
COc1ccc(OC)c(N(CC(=O)Nc2cccc(C(F)(F)F)c2)S(C)(=O)=O)c1	9.6	2.4	7.7	8.4
CCOC(=O)c1c(NC(=O)CCN2CCOCC2)sc2c1CC(C)(C)OC2	-4.7	-0.1	-24.3	20.6
CCOC(=O)c1c(-c2ccc(C)cc2)csc1NC(=O)CCN1CC(C)OC(C)C1 (stereo unspecified)	97.9*	-0.2	12.3	50.9
C=CCNC(=S)N(CC)c1cccc2ccccc12	5.7	0.0	61.7*	16.3
O=C(O)C1Nc2c(O)cccc2C2C=CCC12 (stereo unspecified)	-9.2	4.8	-0.9	11.6
CCN(CC)S(=O)(=O)c1ccc(OCCNS(C)(=O)=O)cc1	1.4	1.4	0.4	10.1
CCOC(=O)c1c(C)oc2ccc(NS(=O)(=O)c3ccc4c5c(cccc35)C(=O)N4)cc12	91.0*	1.6	1.6	15.2
O=C(CNC(=S)N(Cc1ccccc1Cl)C1CCCC1)NCCN1CCOCC1	0.6	-0.1	4.4	18.2
C#CCNC(=O)C(C)c1ncc(C(F)(F)F)cc1Cl (stereo unspecified)	3.1	-1.2	5.9	15.3
COc1ccccc1/C=C/C(=O)c1ccccc1	/	/	/	1.2
O=C(COc1ncnc2sccc12)NC1CCS(=O)(=O)C1 (stereo unspecified)	/	/	/	17.1
